# Compounds with a hit are over-represented: about 5.3% of the library has one in this group of screens.
# VACV Venus inh: inhibitors of vaccinia virus (Venus reporter); Vaccinia virus Venus reporter expression, fluorescence; Potency, µM (highest dose often 36.5 µM), for inactives: at the highest dose activity change, negative = inhibition, most hits filed as inhibitors; hit rate 0.46% among 330,000; AID 720580; calls by dose curve; tested in A549 cells; further: nearly all actives have a fitted effect of over 30% in size
# LASV entry inh: inhibitors of Lassa virus binding or cell entry. Lassa virus pseudotype entry inhibition, cell reporter. Potency, µM (doses to about 37.9 µM), inactives show at the highest dose activity change, negative = inhibition, actives largely listed as inhibitors. hit rate 1.2% among 300,000. AID 540256; calls by dose curve; tested in HEK293 cells; further: nearly all actives have a fitted effect of over 50% in size
# HCV inhibitor: HCV inhibition; Huh7.5.1 HCVcc-Cre infection, luciferase reporter, 44 h; Potency, µM (doses to about 41.8 µM), for inactives: top-dose activity change, negative = inhibition, hits mostly inhibitors; hit rate 3.4% among 340,000; AID 651820; active means well fitted inhibition curve with a large enough effect; inconclusive means small, poorly fitted or top-dose-only effect, or another doubt; inactive means no such curve, though single readings can be large or run the other way
#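 Compounds are dispensed onto cells plated 4 h earlier at 1,000 per well, with HCVcc-Cre virus (about 0.5 moi) added next. Following 44 h of culture, luminescent signal is measured for 15 sec after 15 min with substrate at room temperature.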
# VACV mCherry inh: vaccinia inhibition (mCherry reporter). hit rate 0.63% among 310,000. Vaccinia virus mCherry reporter infection, fluorescence. Potency, µM (doses to about 36.5 µM), for inactives: top-dose activity change, negative = inhibition, hits mostly inhibitors; calls by dose curve; tested in A549 cells; further: nearly all actives have a fitted effect of over 35% in size
# FMDV antiviral: blocks foot and mouth disease virus | FMDV antiviral cell-based qHTS | Potency, µM (doses to about 57.9 µM), inactives show top-dose activity change, negative = inhibition, usual class: inhibitors | hit rate 1.2% among 410,000 | AID 1159524; calls by dose curve; tested in HEK293T cells; further: read-out not given here; nearly all actives have a fitted effect of over 45% in size
# MARV entry inh: Marburg virus entry inhibition. hit rate 1.8% among 300,000. Potency, µM (doses to about 37.8 µM), for the others: at the top dose activity change, negative = inhibition, hits mostly inhibitors. Marburg virus pseudotyped entry inhibition, cell reporter; calls by dose curve; tested in HEK293 cells
# Numbers without * were called inactive; i = inactive; u = inconclusive; x = no result shown; [ ] = dose if it differs, or a comment. On the % scale 0 is the no-effect control and ±100 the full control effect; potency means the concentration at half of the fitted maximal effect.
SMILES,VACV Venus inh,LASV entry inh,HCV inhibitor,VACV mCherry inh,FMDV antiviral,MARV entry inh
CN(C)c1nc(CN2CCCCC2c2cccnc2)nc2ccccc12 (centres undefined),-7%,x,x,-16%,-14%,x
COc1ccc(CNc2ncnc3sccc23)cc1OC,-3%,u,6.3µM*,-24%,-24%,-24%[46.1 µM]
COC(=O)c1cc(CNC(=O)c2ccccc2F)cc(NC(=O)c2ccccc2OC)c1,9%,x,x,-7%,u,x
O=C(c1cccc([N+](=O)[O-])c1)N1CCN(CCc2ccncc2)CC1,0%,-8%[46.1 µM],x,-15%,-12%,11%[46.1 µM]
Cc1ccc(NC(=O)N2CCc3c([nH]c4ccccc34)C2c2ccccc2F)c(Cl)c1 (centres undefined),-9%,7.9µM*,x,-12%,-10%,x
O=C(c1ccc(F)cc1)c1ccc(N2CCCCC2)cc1,x,x,u,x,45%,x
CCCCC(=O)N(Cc1ccc(-c2ccccc2-c2nn[nH]n2)cc1)[C@@H](C(=O)O)C(C)C,-17%,x,x,i,3%,x
Cc1cc(-c2ccc(N=Nc3c(S(=O)(=O)O)cc4cc(S(=O)(=O)O)cc(N)c4c3O)c(C)c2)ccc1N=Nc1c(S(=O)(=O)O)cc2cc(S(=O)(=O)O)cc(N)c2c1O,x,u,u,x,x,16µM*
Cc1ccc2nc(-c3ccncc3)cc(-c3ccccc3)c2c1,x,-1%,11µM*,x,0%,13µM*
O=[N+]([O-])c1cc2cccnc2c2ncccc12,x,x,u,x,-20%,x
Cc1ccc(C)c(N2CCN(C(=O)C3CCN(S(=O)(=O)c4cccc5nsnc45)CC3)CC2)c1,u,u,u,-16%,22µM*,u
C=CS(=O)(=O)N(Cc1ccccc1)[C@H](CO)CC(C)C,1.1µM*,x,19%,u,-30%,x
Cc1ccccc1Nc1nc(N)nc(COC(=O)c2ccco2)n1,-7%,u,u,i,24%,u
O=C(NCCCn1ccnc1)[C@H](Cc1ccccc1)N1C(=O)c2ccccc2C1=O,x,x,x,x,x,1%
C[C@H]1[C@H](C)CC[C@]2(C(=O)O)CC[C@]3(C)C(=CC[C@@H]4[C@@]5(C)CC[C@H](O)C(C)(C)[C@@H]5CC[C@]43C)[C@H]12,-25%,x,0.32µM*,-24%,-24%,x
Cc1nnc(Nc2ccc(C(=O)O)cc2)[nH]c1=O,-3%,2%[46.1 µM],4%,i,4%,u
COC(=O)c1sc(N)c(C(=O)OC)c1COC(=O)C1CC(=O)N(Cc2ccco2)C1 (centres undefined),-10%,-11%,u,-17%,-23%,0%
COc1ccccc1OCC(=O)Nc1nc2c(s1)CCCC2,x,x,-5%,x,20%,x
Cc1cc2c(c(-c3cnccn3)c1)OC(CNC(=O)c1c(F)cccc1Cl)C2 (centres undefined),0%,x,x,-7%,-13%,x
Cc1ccc(CN(C(=O)COc2cccc([N+](=O)[O-])c2)c2ccccn2)o1,10%,u,x,-7%,-10%,2.8µM*
COc1ccc(/C=C/C(=O)c2ccccc2O)cc1CN1CCOCC1,3%,u,u,x,u,11µM*
Cc1ccc(CN(C(=O)COc2cccc([N+](=O)[O-])c2)c2ccccn2)cc1,-5%,-30%[46.1 µM],x,-17%,-8%,u
N#CN=c1snc(-c2ccccc2Cl)n1-c1ccccc1Cl,u,x,x,11µM*,x,x
COc1cc(NC(=O)c2cccs2)c(C(=O)OCC(=O)c2cc(C)n(-c3ccccc3)c2C)cc1OC,-2%,u,11%,-17%,4µM*,3.5µM*
CCC(=O)N(C)C[C@H]1Oc2cc(Br)ccc2S(=O)(=O)N([C@@H](C)CO)C[C@H]1C,-7%,x,x,i,23%,x
SMILES,VACV Venus inh,LASV entry inh,HCV inhibitor,VACV mCherry inh,FMDV antiviral,MARV entry inh
Cc1nc(-c2ccc(C(=O)Nc3cccc(F)c3)cc2)cs1,-5%,u,3.5µM*,0%,u,5µM*
CCCn1c(SCc2nc3ccccc3s2)n[nH]c1=O,2%,-27%,-1%,-2%,55%,25%[46.1 µM]
CC(C)NC[C@H](O)COc1cccc2ccccc12,-16%,1%,u,-8%,-21%,15µM*
CC(C)c1ccc(O)c(N)c1,x,-11%,-9%,x,u,25%
CC(C)(C)c1ccc(C(=O)N2CCN(CCNC(=O)C(=O)NCc3ccc(Cl)cc3)CC2)cc1,u,u,11µM*,-17%,-28%,u
Cc1cnc2c(c1SCC(=O)N(C)c1ccccc1)c(=O)n(C)c(=O)n2C,0%,21%[46.1 µM],x,-13%,-12%,x
CCCn1c(NC(=O)c2cccc(C)c2C)nc2ccccc21,x,-24%,11µM*,x,35%,u
CCOC(=O)c1cnc2ccc(OCC)cc2c1NCCc1ccc(OC)c(OC)c1,-15%[7.34 µM],u,x,-11%[7.34 µM],28µM*,u
CCN(Cc1ccccc1)C1CCN(Cc2ccc(SC)cc2)CC1,-7%,x,7.1µM*,-21%,-18%,17%[46.1 µM]
N#C/C(=C\c1ccc(Oc2ccc(C(F)(F)F)cc2[N+](=O)[O-])cc1)c1nc2ccccc2[nH]1,-16%,u,-12%,x,25µM*,u
CCN1CC(CN(C)Cc2cn(-c3ccc(C)cc3)nc2-c2cccc(C)c2)CC1=O (centres undefined),-17%,u,-12%,i,-1%,11µM*
COCCNC(=O)c1ccc(CN2CCC(Cc3ccccc3)CC2)cc1,-11%,0%,-24%,i,-9%,-3%
CC(=O)N1N=C2c3ccccc3CCC2C1c1ccc(F)cc1 (centres undefined),-18%,u,-8%,-3%,-22%,u
COc1ccc(C)cc1NC(=O)NNC(=O)c1ccoc1C,1%,1%,18%,-5%,0%,6%
CCCNC(=O)CCc1c(C)nc2nc(CNC(=O)c3ccccc3)nn2c1C,8%,3%[46.1 µM],x,6%,13%,-22%[46.1 µM]
Cc1ccc2sc(-c3ccc(NC(=O)c4cc(-n5cnnc5)ccc4Cl)cc3)nc2c1,x,u,0.89µM*,x,8%,u
COc1cccc(OC)c1C(=O)NCCSC1CCCCC1,x,7%,17%,x,-17%,-17%
COc1cc(CNC2CCCCCCC2)cc(Br)c1OCC#N,-29%,-17%,u,-1%,0%,12µM*
N#Cc1cccc(NC(=O)C2CCN(c3nc(-c4ccc(Cl)cc4)no3)CC2)c1,-12%[7.34 µM],8%[46.1 µM],x,-12%[7.34 µM],25µM*,x
O=[N+]([O-])c1ccc(N2CCCC2)cc1N1CCCC1,x,u,2.5µM*,x,9%,u
O=C(Nc1ccc(F)cc1)c1nn(-c2ccccc2)c(=O)cc1Cl,28µM*,u,6.3µM*,u,22µM*,7.1µM*
COc1ccc(C(=O)NC(NC(=O)c2ccc(OC)cc2)c2ccccc2F)cc1,-20%,-7%,-22%,i,-11%,0%[46.1 µM]
CCN1CCN(c2cc(C)c3cc(NC(=O)/C=C/c4cccc(Cl)c4)ccc3n2)CC1,u,1%[46.1 µM],x,11µM*,-7%,5.6µM*
Cc1ccc(C)c(OCCn2cc(C(=O)O)c3ccccc32)c1,-10%,1%[46.1 µM],-13%,i,-15%,4%[46.1 µM]

# Assay outcomes deposited in PubChem BioAssay by National Center for Advancing Translational Sciences (NCATS).
